Data: article PMC10812921, “Transcriptional Coactivator BOB1 (OBF1, OCA-B) Modulates the Specificity of DNA Recognition by the POU-Domain Factors OCT1 and OCT2 in a Monomeric Configuration”

How the values were obtained:
POU1 (OCT1 POU domain) = POU1 (OCT1 POU domain) (human, UniProt P14859 260-458); test: EMSA-SELEX-seq; no BOB1; 20 mM Tris-HCl pH 7.6, 140 mM NaCl, 10% glycerol, 0.5 mM EDTA, 0.05% Triton X-100, 0.1 mg/mL BSA, 0.1 mg/mL poly(dI-dC), 5 mM DTT, room temperature, 20 min; high values mean tight binding; conditions: protein: recombinant; dsDNA, one strand shown
In short: (§1)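 After expression in E. coli BL21, tagged POU-domain proteins were purified under denaturing conditions and then renatured. Each binding reaction held 30 ng protein and 300 ng of a PCR-amplified double-stranded random 35-nt library in 20 μL Tris–HCl pH 7.6 binding buffer, with or without 28 ng coactivator protein, for 20 min at RT. Bands holding complexes were cut from native 6% PAGE, eluted and PCR-amplified across four rounds, and the output was Illumina-sequenced. The value given for binding preference is the share, in percent, of sequenced 8-mers fitting a motif pattern.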

POU2 (OCT2 POU domain) = target: T1, POU2 (OCT2 POU domain) (human, UniProt P09086 175-386); test: as above; conditions: protein: recombinant; dsDNA, one strand shown
T1 sequence: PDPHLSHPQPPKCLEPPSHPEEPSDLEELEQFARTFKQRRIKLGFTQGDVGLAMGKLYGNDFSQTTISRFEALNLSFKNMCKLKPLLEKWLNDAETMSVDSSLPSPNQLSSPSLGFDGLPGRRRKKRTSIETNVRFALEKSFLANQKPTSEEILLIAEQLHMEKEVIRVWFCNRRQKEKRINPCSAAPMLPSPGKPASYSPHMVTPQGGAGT
In short: as §1

[1] = target: POU1 (OCT1 POU domain);BOB1 (OBF1, OCA-B) (human;human, UniProt P14859;Q16633 260-458;1-256, |); test: EMSA-SELEX-seq; with BOB1 (ternary complex band); 20 mM Tris-HCl pH 7.6, 140 mM NaCl, 10% glycerol, 0.5 mM EDTA, 0.05% Triton X-100, 0.1 mg/mL BSA, 0.1 mg/mL poly(dI-dC), 5 mM DTT, room temperature, 20 min; high values mean tight binding; conditions: protein: recombinant;recombinant; copies: 1;1; dsDNA, one strand shown
In short: as §1

[2] = target: T2, POU2 (OCT2 POU domain);BOB1 (OBF1, OCA-B) (human;human, UniProt P09086;Q16633 175-386;1-256, |); test: as above; conditions: protein: recombinant;recombinant; copies: 1;1; dsDNA, one strand shown
T2 sequence 1: T1 sequence
T2 sequence 2: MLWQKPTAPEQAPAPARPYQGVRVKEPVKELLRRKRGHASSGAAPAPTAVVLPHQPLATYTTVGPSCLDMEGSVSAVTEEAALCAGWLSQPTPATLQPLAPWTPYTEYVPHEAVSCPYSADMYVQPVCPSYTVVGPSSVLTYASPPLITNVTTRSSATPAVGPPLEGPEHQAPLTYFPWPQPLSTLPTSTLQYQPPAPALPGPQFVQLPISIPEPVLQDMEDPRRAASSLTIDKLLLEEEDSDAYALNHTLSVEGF
In short: as §1

Sequence of POU1 (OCT1 POU domain) (P14859 260-458): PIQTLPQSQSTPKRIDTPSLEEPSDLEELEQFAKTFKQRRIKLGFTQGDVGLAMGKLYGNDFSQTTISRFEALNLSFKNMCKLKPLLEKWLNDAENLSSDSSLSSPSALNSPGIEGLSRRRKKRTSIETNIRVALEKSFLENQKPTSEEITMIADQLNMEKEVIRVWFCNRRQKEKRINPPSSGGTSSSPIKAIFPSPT

Sequence: AATCCAAA
- binding signal (POU1 (OCT1 POU domain)): 0.0507 % of ANNNNAAN 8-mers
- binding signal (POU2 (OCT2 POU domain)): 0.0386 % of ANNNNAAN 8-mers
- binding signal [1]: 0.0726 % of ANNNNAAN 8-mers
- binding signal [2]: 0.0371 % of ANNNNAAN 8-mers

Sequence: ACCCAAAT
- binding signal (POU1 (OCT1 POU domain)): 0.0477 % of ANNNNAAN 8-mers
- binding signal (POU2 (OCT2 POU domain)): 0.0391 % of ANNNNAAN 8-mers
- binding signal [1]: 0.0753 % of ANNNNAAN 8-mers
- binding signal [2]: 0.0355 % of ANNNNAAN 8-mers

Sequence: ACATGAAC
- binding signal (POU1 (OCT1 POU domain)): 0.0244 % of ANNNNAAN 8-mers
- binding signal (POU2 (OCT2 POU domain)): 0.0334 % of ANNNNAAN 8-mers
- binding signal [1]: 0.0304 % of ANNNNAAN 8-mers
- binding signal [2]: 0.019 % of ANNNNAAN 8-mers

Sequence: AAGATAAT
- binding signal (POU1 (OCT1 POU domain)): 0.138 % of ANNNNAAN 8-mers
- binding signal (POU2 (OCT2 POU domain)): 0.203 % of ANNNNAAN 8-mers
- binding signal [1]: 0.0819 % of ANNNNAAN 8-mers
- binding signal [2]: 0.129 % of ANNNNAAN 8-mers

Sequence: ATCAAAAA
- binding signal (POU1 (OCT1 POU domain)): 0.061 % of ANNNNAAN 8-mers
- binding signal (POU2 (OCT2 POU domain)): 0.0702 % of ANNNNAAN 8-mers
- binding signal [1]: 0.0851 % of ANNNNAAN 8-mers
- binding signal [2]: 0.0636 % of ANNNNAAN 8-mers

Sequence: ACAGGAAG
- binding signal (POU1 (OCT1 POU domain)): 0.0343 % of ANNNNAAN 8-mers
- binding signal (POU2 (OCT2 POU domain)): 0.038 % of ANNNNAAN 8-mers
- binding signal [1]: 0.0332 % of ANNNNAAN 8-mers
- binding signal [2]: 0.0396 % of ANNNNAAN 8-mers

Sequence: ACCTTAAC
- binding signal (POU1 (OCT1 POU domain)): 0.0118 % of ANNNNAAN 8-mers
- binding signal (POU2 (OCT2 POU domain)): 0.0173 % of ANNNNAAN 8-mers
- binding signal [1]: 0.0152 % of ANNNNAAN 8-mers
- binding signal [2]: 0.0149 % of ANNNNAAN 8-mers

Sequence: AGCGCAAG
- binding signal (POU1 (OCT1 POU domain)): 0.013 % of ANNNNAAN 8-mers
- binding signal (POU2 (OCT2 POU domain)): 0.0121 % of ANNNNAAN 8-mers
- binding signal [1]: 0.0144 % of ANNNNAAN 8-mers
- binding signal [2]: 0.0165 % of ANNNNAAN 8-mers

Sequence: ACAGCAAT
- binding signal (POU1 (OCT1 POU domain)): 0.0286 % of ANNNNAAN 8-mers
- binding signal (POU2 (OCT2 POU domain)): 0.0288 % of ANNNNAAN 8-mers
- binding signal [1]: 0.0281 % of ANNNNAAN 8-mers
- binding signal [2]: 0.0215 % of ANNNNAAN 8-mers

Sequence: AGAGCAAC
- binding signal (POU1 (OCT1 POU domain)): 0.0133 % of ANNNNAAN 8-mers
- binding signal (POU2 (OCT2 POU domain)): 0.0115 % of ANNNNAAN 8-mers
- binding signal [1]: 0.0137 % of ANNNNAAN 8-mers
- binding signal [2]: 0.0206 % of ANNNNAAN 8-mers

Sequence: AGTGAAAT
- binding signal (POU1 (OCT1 POU domain)): 0.138 % of ANNNNAAN 8-mers
- binding signal (POU2 (OCT2 POU domain)): 0.124 % of ANNNNAAN 8-mers
- binding signal [1]: 0.196 % of ANNNNAAN 8-mers
- binding signal [2]: 0.121 % of ANNNNAAN 8-mers

Sequence: ACGACAAT
- binding signal (POU1 (OCT1 POU domain)): 0.029 % of ANNNNAAN 8-mers
- binding signal (POU2 (OCT2 POU domain)): 0.0299 % of ANNNNAAN 8-mers
- binding signal [1]: 0.025 % of ANNNNAAN 8-mers
- binding signal [2]: 0.0297 % of ANNNNAAN 8-mers

Sequence: ACATAAAA
- binding signal (POU1 (OCT1 POU domain)): 0.103 % of ANNNNAAN 8-mers
- binding signal (POU2 (OCT2 POU domain)): 0.114 % of ANNNNAAN 8-mers
- binding signal [1]: 0.073 % of ANNNNAAN 8-mers
- binding signal [2]: 0.0925 % of ANNNNAAN 8-mers

Sequence: ACACAAAT
- binding signal (POU1 (OCT1 POU domain)): 0.116 % of ANNNNAAN 8-mers
- binding signal (POU2 (OCT2 POU domain)): 0.0857 % of ANNNNAAN 8-mers
- binding signal [1]: 0.175 % of ANNNNAAN 8-mers
- binding signal [2]: 0.0916 % of ANNNNAAN 8-mers
